Twelve compounds from PubChem BioAssay AID1898 (National Center for Advancing Translational Sciences (NCATS), 2009) can be followed below.

The other results are listed elsewhere or left out. Inconclusive results are not listed. Activity calls are given as the source filed them. Calls come from the whole dose curve; as a rule, active = well fitted curve in the direction sought with a large enough effect; inconclusive = small, poorly fitted or top-dose-only effect, or another doubt; inactive = no such curve, though single readings can be large or run the other way.

The nature of this assay: Secondary assay for Activators of Human Pyruvate Kinase M2 isoform - Cell Titer Glo cytotoxicity assay. The conditions noted are these: HeLa viability, CellTiter-Glo ATP luminescence, 24 h; series mostly up to 57.5 µM. How it is done:
NIH Chemical Genomics Center [NCGC] Matthew G. Vander Heiden, M.D., Ph.D. [Harvard Medical School, 77 Avenue Louis Pasteur, Boston, MA 02115] MLPCN Grant: 1 R03 MH085679-01 NCGC Assay Overview: We have identified a series of activators of the M2 isoform of human pyruvate kinase. The assay described here examines the cytotoxicity of these compounds by measuring the total ATP content of Hela cells after 24 hrs of exposure to compound.
Assay Protocol: 500 Hela cells/ 4ul in media (DMEM with high glucose, 10% FBS, 1x Pen Strep, 1x NEAA) were dispensed into a white solid 1536-microwell plate with a Thermo Multidrop. The plates were incubated at 37 degrees Celsius for 24 hours. The cells were then treated with compounds using the Kalypsys pin tool, delivering 23 nl of test compounds and the control doxorubicin. The plates were then incubated for an additional 24 hours at 37 degrees C after which 4 ul of Promega Cell-Titer Glo was dispensed using the Thermo Multidrop. The plates were incubated at room temperature for 10 min before reading luminescence on the Perkin Elmer ViewLux with images collected with 2x binning and a 5 sec exposure time.
In the case of `CC(=O)c1cc(C#N)c(SCC(=O)Nc2nccs2)nc1C`, the compound was called inactive.

Consider `O=C(NCc1cccs1)C1CCN(S(=O)(=O)c2ccc3c(c2)OCCO3)CC1`, for which the compound was classed as inactive.

As for `O=C(NCc1ccccn1)c1c(O)c2c([nH]c1=O)CCCC2`, the outcome was inactive.

With `O=S(=O)(NCC1CN(S(=O)(=O)c2ccc3c(c2)OCCO3)C1)c1c(F)cccc1F`, the result was inactive.

`Cn1c2cc(B(O)O)sc2c2cnn(Cc3ccccc3F)c(=O)c21`: the outcome was inactive.

For `O=C(c1c(F)cccc1F)N1CCN(S(=O)(=O)c2ccc3c(c2)OCCO3)CC1`, the call was inactive.

Turning to `CN(C)N=Nc1ccc2nc[nH]c2c1`, the result was inactive.

Consider `O=S(=O)(NC1CCN(S(=O)(=O)c2ccc3c(c2)OCCO3)CC1)c1c(F)cccc1F`, for which the call was inactive.

On to `CSc1nc2ccc(S(=O)(=O)N3CCc4ccccc43)cc2s1`, for which the result was inactive.

As to `Cc1cc2c(s1)c1cnn(Cc3c(F)cccc3Cl)c(=O)c1n2C`, the call was inactive.

For the compound `O=S(=O)(NCCCCCCNS(=O)(=O)c1c(F)cccc1F)c1ccc2c(c1)OCCO2`, the result was inactive.

In the case of `Cc1ccc(Cn2ncc3c4sc(C)cc4n(C)c3c2=O)c(C)c1`, the result was inactive.
